Activity calls are given as the source filed them. Unless noted, the rule behind the calls is not given here.
Tests used:
[1] = test system: Wnt5a (protein binding on small-molecule microarray); test: small molecules binding Wnt5a protein – biophysical, small-molecule microarray, 635/667 nm fluorescence, primary screen (AID 1142); conditions: 635 nm fluorescence, higher = more signal;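 note: fluorescence read at 667 nm with signal to noise per printed feature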
[2] = ATP-based viability of Huh7 replicon cells – cell-based, CellTiter-Glo luminescence, basal, 48 h, cytotoxicity control for HCV replication inhibitor project, primary screen (AID 1143); conditions: higher = more signal, called active from +8 up or from −8 down;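 note: Huh7 hepatoma cells carrying a hepatitis C replication reporter with no stimulus; test concentration not given here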
[3] = Pseudomonas biofilm growth suppression – PAO1 strain, BacTiter-Glo luminescence, LB-PBS, primary screen (AID 1144); conditions: P. aeruginosa PAO1 biofilm, 12 h, higher = more signal
[4] = basal CRE-LacZ reporter activity in PC12 – cell-based, unstimulated, primary screen (AID 1145); conditions: no forskolin, luminescence, 4.5 h, higher = more signal, called active from +8 up or from −8 down
[5] = forskolin-driven CRE-LacZ activity in PC12 – cell-based, CRE-LacZ reporter, forskolin-stimulated, primary screen (AID 1146); conditions: luminescence, 4.5 h, higher = more signal, called active from +8 up or from −8 down;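 note: PC12 cells with 6xCRE LacZ reporter stimulated by forskolin 10 µM; beta-galactosidase reporter signal reflecting CREB driven transcription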
[6] = biological target: Streptavidin (Streptomyces avidinii) (UniProt P22629); test: compounds binding control protein streptavidin – biophysical, small-molecule microarray, 635/667 nm fluorescence, artefact control for SMM compound annotation, primary screen (AID 1147); conditions: higher = more signal;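 note: signal reflects streptavidin binding to arrayed compounds as a control protein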
Streptavidin (Streptomyces avidinii), sequence (P22629 whole entry, looked up): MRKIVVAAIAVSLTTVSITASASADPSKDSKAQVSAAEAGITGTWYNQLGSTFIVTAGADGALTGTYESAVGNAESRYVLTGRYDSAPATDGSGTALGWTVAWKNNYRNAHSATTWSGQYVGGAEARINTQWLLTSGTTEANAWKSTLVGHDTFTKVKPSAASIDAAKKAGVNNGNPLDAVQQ

[7] = probe aInhba binding on compound microarray – biochemical, small-molecule microarray, 635/667 nm fluorescence, primary screen (AID 1148); conditions: higher = more signal;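 note: score merges 667nm spot fluorescence with signal-to-noise for antibody binding to printed compounds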
[8] = biological target: Torsin-1A (Homo sapiens) (UniProt O14656); test: TOR1A wild-type binding on microarray – cell lysate, small-molecule microarray, lysate, 635/667 nm, primary screen (AID 1149); conditions: COS7 hTOR1A-WT lysate, 635 nm fluorescence, higher = more signal
Torsin-1A (Homo sapiens), sequence (O14656 whole entry, looked up): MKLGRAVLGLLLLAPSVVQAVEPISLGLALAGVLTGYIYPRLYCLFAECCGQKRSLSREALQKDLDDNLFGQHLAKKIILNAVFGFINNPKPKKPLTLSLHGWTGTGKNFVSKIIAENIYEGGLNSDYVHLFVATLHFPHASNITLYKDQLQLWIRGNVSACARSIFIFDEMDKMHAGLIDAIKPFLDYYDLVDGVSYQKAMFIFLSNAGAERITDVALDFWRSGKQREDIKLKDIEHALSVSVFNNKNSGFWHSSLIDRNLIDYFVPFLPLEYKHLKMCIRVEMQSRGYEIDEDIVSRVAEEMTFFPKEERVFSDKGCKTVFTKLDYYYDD

[9] = biological target: Torsin-1A (Homo sapiens) (UniProt O14656); test: torsin A mutant lysate binding on microarrays – cell lysate, small-molecule microarray, COS7 lysate, 635/667 nm fluorescence, primary screen (AID 1150); conditions: COS7 hTOR1A mutant lysate, 635 nm fluorescence, higher = more signal;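 note: score pools 667 nm emission and signal to noise measuring lysate protein binding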
[10] = test system: Sonic hedgehog protein (Shh); test: Sonic hedgehog microarray binding compounds – biochemical, small-molecule microarray, 635/667 nm fluorescence, primary screen (AID 1151); conditions: 635 nm fluorescence, higher = more signal;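 note: Shh protein binding to compounds spotted on small-molecule microarray slides; score combines spot fluorescence intensity with signal-to-noise across triplicate slides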
[11] = optical density shifts of acrAB sulA E. coli – strain DRC41, OD650, 48 h, E. coli filamentation inducer project, primary screen (AID 1152); conditions: higher = more signal, called active from +8 up or from −8 down;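 note: E. coli MC1000 strain DRC41 lacking acrAB efflux pump and sulA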
[12] = probe aLefty1 binding on compound microarray – biochemical, small-molecule microarray, 635/667 nm fluorescence, primary screen (AID 1153); conditions: higher = more signal;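 note: score merges spot fluorescence with signal-to-noise ratio from the scanned slide images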
[13] = plasmodial surface anion channel blockers, osmotic lysis – cell-based, P. falciparum Indochina, OD700, 1 h, primary screen (AID 1154); conditions: P. falciparum Indochina infected RBC osmotic lysis, higher = more signal, called active from +8 up or from −8 down
[14] = plasmodial surface anion channel blockers, osmotic lysis – cell-based, P. falciparum Indochina, OD700, 2 h, primary screen (AID 1155);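 note: lysis reports solute entry through the parasite surface anion channel PSAC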; conditions: P. falciparum Indochina infected erythrocytes, higher = more signal, called active from +8 up or from −8 down
[15] = changes in parasitized red cell lysis, either direction – P. falciparum Indochina, OD700, 3 h, PSAC antagonist project, primary screen (AID 1156); conditions: P. falciparum-infected erythrocytes, osmotic lysis, higher = more signal, called active from +8 up or from −8 down
[16] = plasmodial surface anion channel blockers, osmotic lysis – cell-based, P. falciparum Indochina, OD700, 18 h, primary screen (AID 1157); conditions: P. falciparum Indochina infected erythrocytes, osmotic lysis OD700, 18 h; higher = more signal, called active from +8 up or from −8 down
[17] = S6 kinase pathway phospho-S6 level changes – cell-based, A549, cytoblot, luminescence, serum-stimulated, primary screen (AID 1158); conditions: 5 h, higher = more signal;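 note: serum-stimulated A549 lung adenocarcinoma cells; signal is phosphorylated S6 detected by cytoblot immunostaining with HRP secondary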
[18] = biological target: NADPH oxidase 2 (Homo sapiens) (UniProt P04839); test: compounds shifting NOX2 Amplex Red fluorescence – cell-based, HEK293-NOX2, PMA-stimulated, NOX inhibitor project, primary screen (AID 1159); conditions: 45 min, higher = more signal, called active from +8 up or from −8 down; note: test concentration not given here
NADPH oxidase 2 (Homo sapiens), sequence (P04839 whole entry, looked up): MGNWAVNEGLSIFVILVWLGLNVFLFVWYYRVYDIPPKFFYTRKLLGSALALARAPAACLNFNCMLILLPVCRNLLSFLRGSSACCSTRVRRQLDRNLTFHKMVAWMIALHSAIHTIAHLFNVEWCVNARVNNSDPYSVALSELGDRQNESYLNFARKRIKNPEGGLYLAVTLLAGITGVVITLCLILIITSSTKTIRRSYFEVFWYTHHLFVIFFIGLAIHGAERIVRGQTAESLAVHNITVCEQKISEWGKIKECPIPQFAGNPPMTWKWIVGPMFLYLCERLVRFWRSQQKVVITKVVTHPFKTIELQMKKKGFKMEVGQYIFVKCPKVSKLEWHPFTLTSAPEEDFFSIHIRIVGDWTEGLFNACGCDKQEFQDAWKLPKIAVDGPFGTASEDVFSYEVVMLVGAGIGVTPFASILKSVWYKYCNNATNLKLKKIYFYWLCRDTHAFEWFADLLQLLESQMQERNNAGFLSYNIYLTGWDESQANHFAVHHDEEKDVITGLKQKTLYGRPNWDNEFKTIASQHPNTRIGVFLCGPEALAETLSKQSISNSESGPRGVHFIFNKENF

[19] = biological target: NADPH oxidase 4 (Homo sapiens) (UniProt Q9NPH5); test: compounds shifting NOX4 Amplex Red fluorescence – cell-based, HEK293-NOX4, tetracycline-induced, NOX inhibitor project, primary screen (AID 1160); conditions: HEK293-NOX4, Amplex Red H2O2 fluorescence, 45 min; higher = more signal, called active from +8 up or from −8 down
NADPH oxidase 4 (Homo sapiens), sequence (Q9NPH5 whole entry, looked up): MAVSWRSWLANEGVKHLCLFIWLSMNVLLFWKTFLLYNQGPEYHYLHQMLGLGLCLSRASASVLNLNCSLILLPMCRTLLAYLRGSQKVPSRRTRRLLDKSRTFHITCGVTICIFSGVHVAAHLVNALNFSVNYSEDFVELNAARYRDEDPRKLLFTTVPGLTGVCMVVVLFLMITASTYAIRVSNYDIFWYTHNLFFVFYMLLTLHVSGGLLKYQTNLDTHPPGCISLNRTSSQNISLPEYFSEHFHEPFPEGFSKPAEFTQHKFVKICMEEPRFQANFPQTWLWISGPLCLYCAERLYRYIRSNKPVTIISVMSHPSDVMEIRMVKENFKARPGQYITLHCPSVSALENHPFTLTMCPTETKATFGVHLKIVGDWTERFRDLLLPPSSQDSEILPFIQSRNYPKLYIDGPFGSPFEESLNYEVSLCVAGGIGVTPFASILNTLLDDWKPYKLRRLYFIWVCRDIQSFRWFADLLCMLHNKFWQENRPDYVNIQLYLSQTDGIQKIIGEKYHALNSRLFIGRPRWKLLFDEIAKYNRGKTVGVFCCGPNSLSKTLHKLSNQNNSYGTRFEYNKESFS

[20] = biological target: NADPH oxidase 5 (Homo sapiens) (UniProt Q96PH1); test: compounds shifting NOX5 Amplex Red fluorescence – cell-based, HEK293-NOX5, NOX inhibitor project, primary screen (AID 1161); conditions: HEK293-NOX5, ionomycin, 45 min, higher = more signal
NADPH oxidase 5 (Homo sapiens), sequence (Q96PH1 whole entry, looked up): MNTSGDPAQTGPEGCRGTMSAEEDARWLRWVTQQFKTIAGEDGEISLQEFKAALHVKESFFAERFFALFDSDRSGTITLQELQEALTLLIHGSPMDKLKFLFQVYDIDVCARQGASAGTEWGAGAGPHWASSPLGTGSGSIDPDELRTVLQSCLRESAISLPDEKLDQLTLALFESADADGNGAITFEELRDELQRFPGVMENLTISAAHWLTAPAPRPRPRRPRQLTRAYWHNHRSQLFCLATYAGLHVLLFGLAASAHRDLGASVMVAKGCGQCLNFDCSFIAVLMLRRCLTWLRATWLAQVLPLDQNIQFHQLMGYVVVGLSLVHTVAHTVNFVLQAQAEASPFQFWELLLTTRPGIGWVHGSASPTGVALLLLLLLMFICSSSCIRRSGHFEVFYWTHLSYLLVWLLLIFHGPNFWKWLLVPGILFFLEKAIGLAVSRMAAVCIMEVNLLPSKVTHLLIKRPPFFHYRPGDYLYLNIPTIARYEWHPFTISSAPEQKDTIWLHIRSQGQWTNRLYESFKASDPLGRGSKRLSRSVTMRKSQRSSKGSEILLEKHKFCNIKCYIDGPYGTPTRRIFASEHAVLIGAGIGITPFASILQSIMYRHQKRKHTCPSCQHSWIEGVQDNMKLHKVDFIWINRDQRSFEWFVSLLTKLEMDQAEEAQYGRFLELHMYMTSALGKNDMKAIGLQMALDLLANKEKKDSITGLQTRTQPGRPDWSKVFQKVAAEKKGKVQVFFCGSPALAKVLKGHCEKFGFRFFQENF

| Structure (SMILES) | composite z-score [1] | z-score [2] | z-score [3] | z-score [4] | z-score [5] | composite z-score [6] | composite z-score [7] | composite z-score [8] | composite z-score [9] | composite z-score [10] | z-score [11] | composite z-score [12] | z-score [13] | z-score [14] | z-score [15] | z-score [16] | z-score [17] | z-score [18] | z-score [19] | z-score [20] |
| --- | --- | --- | --- | --- | --- | --- | --- | --- | --- | --- | --- | --- | --- | --- | --- | --- | --- | --- | --- | --- |
| CC1CC/C=C\[C@H]2OC34C=CCN(c5ccc(Cl)cc5)C(=O)[C@H]3N(CCCCCO)C(=O)[C@]4(C)C2C(=O)O1 (stereo not given in full) | -0.793 | 0.504 (inactive) | 0.454 (inactive) | 0.329 (inactive) | -0.75 (inactive) | -1.18 | -0.251 | -2.18 | -1.48 | -0.449 | -0.351 (inactive) | -0.101 | -0.585 (inactive) | 0.231 (inactive) | -0.175 (inactive) | 0.0119 (inactive) | -0.157 | 0.57 (inactive) | -0.261 (inactive) | 1.05 |
| COCCOC(=O)N1C(=O)[C@@]2(c3cc(C#CCCO)ccc31)[C@H](c1ccccc1OCCO)N1[C@H](c3ccccc3)[C@H](c3ccccc3)OC(=O)[C@H]1[C@@H]2C(=O)Nc1nc2ccccc2s1 | 0.138 | -0.99 (inactive) | 0.564 (inactive) | -0.467 (inactive) | 0.428 (inactive) | 0.284 | 0.107 | 0.691 | 0.568 | 1.66 | -0.395 (inactive) | 0.241 | 13.1 (active) | 3.36 (inactive) | 0.621 (inactive) | 1.66 (inactive) | -0.202 | 1.18 (inactive) | 0.781 (inactive) | 1.53 |
| CC(=O)NCCCC[C@@H]1NC(=O)[C@H]2C[C@@H](C(=O)NCCCC[N+](C)(C)C)[C@@H](c3cccc(OCCO)c3)N2C1=O | 0.975 | -1.62 (inactive) | 0.481 (inactive) | -0.667 (inactive) | 0.451 (inactive) | -0.296 | 0.0031 | 1.07 | 2.34 | 2.18 | 0.485 (inactive) | 0.165 | 2.46 (inactive) | 0.331 (inactive) | -1.58 (inactive) | 0.374 (inactive) | -0.611 | -1.23 (inactive) | -0.477 (inactive) | -1.08 |
| C=C(/C(=C/C[C@H](OC(=O)c1ccncc1)c1ccc(CO)o1)c1cc(C(=O)OC)ccc1OC)C(C)C | -0.0222 | -0.398 (inactive) | -0.742 (inactive) | 0.621 (inactive) | 0.953 (inactive) | -0.328 | 0.16 | 1.3 | 1.81 | 1.36 | -0.23 (inactive) | 0.0187 | 3.3 (inactive) | 0.365 (inactive) | 1.25 (inactive) | 0.136 (inactive) | -0.578 | -1.06 (inactive) | -0.154 (inactive) | -0.6 |
| O=C1OCC=C[C@H]2OC34C=CCN(c5ccc(Cl)cc5)C(=O)[C@H]3N(CCO)C(=O)[C@@H]4[C@@H]12 (stereo not given in full) | -0.649 | 0.168 (inactive) | 3.17 (inactive) | 0.601 (inactive) | -0.663 (inactive) | -1.02 | -0.26 | -0.846 | -1.84 | -0.889 | -0.367 (inactive) | -0.147 | 0.506 (inactive) | 0.0971 (inactive) | 0.111 (inactive) | 0.403 (inactive) | -0.677 | 1.12 (inactive) | 0.908 (inactive) | 1.31 |
| CC(C)Cc1ccc(CN2CC[C@@H](NC(=O)Nc3ccccc3)C2)cc1 | 0.0405 | -8.72 (active) | -0.00187 (inactive) | 0.757 (inactive) | -0.269 (inactive) | -0.0067 | -0.148 | 0.257 | 0.274 | 0.826 | -3.31 (inactive) | -0.191 | 1.96 (inactive) | 0.981 (inactive) | 1.84 (inactive) | 0.575 (inactive) | -1.03 | -0.507 (inactive) | -0.351 (inactive) | -1.88 |
| [N-]=[N+]=Nc1ccccc1[C@H]1OC(c2ccc(OCCCO)cc2)=N[C@@]1(CCS(=O)(=O)c1ccccc1)C(=O)NCCN1CCOCC1 | 1.11 | -1.14 (inactive) | 1.38 (inactive) | -0.45 (inactive) | -0.5 (inactive) | 0.866 | 0.283 | 0.484 | 1.47 | 0.273 | -0.0631 (inactive) | 0.458 | 28.9 (active) | 25.6 (active) | 0.931 (inactive) | 1.8 (inactive) | 0.468 | -2.18 (inactive) | -0.233 (inactive) | -1.47 |
| CC(C)(C)N1CC=CC23O[C@@H]4C=CCCOC(=O)C4[C@H]2C(=O)N(CCO)[C@@H]3C1=O (stereo not given in full) | -0.323 | 0.297 (inactive) | -0.249 (inactive) | -1.44 (inactive) | -0.443 (inactive) | -0.485 | -0.237 | -0.102 | -0.664 | 1.09 | 0.209 (inactive) | -0.0823 | 0.901 (inactive) | 0.884 (inactive) | 1.28 (inactive) | 0.6 (inactive) | 0.461 | 1.31 (inactive) | 0.696 (inactive) | 1.23 |

Reference: PubChem BioAssay
